Reference: PubChem BioAssay (NCI)
About 83,000 compounds went through this panel and 20% of them were active in at least one assay; those are over-represented in the sample as a whole.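 Compound tested at a single concentration for 48 hours in 96-well plates; a percent growth value below 10 was scored as active.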 Unmarked numbers belong to inactive results. The source made the active and inactive calls.

Columns and labels:
Test in all cases: NCI-60 one-dose screen, 48 h (100 = growth as untreated, 0 = no growth, -100 = all killed)
Details in all cases: 10 µM unless noted
DU-145 prostate = test system: DU-145 prostate
K-562 leukemia = test system: K-562 leukemia
MALME-3M melanoma = test system: MALME-3M melanoma
MDA-MB-231 breast = test system: MDA-MB-231 breast
RXF 393 renal = test system: RXF 393 renal
SF-268 CNS = test system: SF-268 CNS
SF-539 CNS = test system: SF-539 CNS
UACC-257 melanoma = test system: UACC-257 melanoma
M14 melanoma = test system: M14 melanoma
SF-295 CNS = test system: SF-295 CNS

Row | Structure (SMILES) | growth (DU-145 prostate) | growth (K-562 leukemia) | growth (MALME-3M melanoma) | growth (MDA-MB-231 breast) | growth (RXF 393 renal) | growth (SF-268 CNS) | growth (SF-539 CNS) | growth (UACC-257 melanoma) | growth (M14 melanoma) | growth (SF-295 CNS)
1 | OC(c1cc(C23CC4CC(CC(C4)C2)C3)nc2c(Cl)cc(Cl)cc12)C1CCCCN1 (configuration not stated) | -93.6% (active) | -67% (active) | -16.3% (active) | -62.2% (active) | -91.4% (active) | -86.9% (active) | -76.9% (active) | -69.1% (active) | -85.6% (active) | 
2 | O=C(O)c1ccc2c(c1)C(=O)c1ccccc1C2=O | 98.5% | 88.7% | 102% | 94.1% | 110% | 98.3% | 97.7% |  | 101% | 100%
3 | CCC1C[N+]2=C(c3cc(OC)c(OC)cc3CC2)c2c1cc1n2CCc2cc(OC)c(OC)cc2-1 (configuration not stated) | 49% | 21.5% | 29.9% | 46.1% | 88.7% | 33.3% | 31.9% |  | 36.1% | 63.6%
4 | CN(C)c1ccc(/C=C/c2nccc3ccccc23)cc1 | 101% | 92.8% | 110% | 51.3% | 102% | 97.2% | 99% |  | 88.8% | 79.1%
5 | CCC1CCCCN1C(=S)N/N=C(\C)c1ccccn1 (configuration not stated) | 20.3% | 12.3% | -13.2% (active) | 21.5% | 0.202% (active) | 1.82% (active) |  | 0% (active) | 0.97% (active) | 13%
6 | O=C(c1ccccc1)C(O)C(Br)(CBr)c1ccccc1 (configuration not stated) | 87.1% | 50.8% | 99.9% | 91.6% | 105% | 98.8% | 107% | 72.5% | 82.6% | 103%
7 | CC(C)c1ccc(Nc2n[nH]c(=S)s2)cc1 | 104% | 95.5% | 102% | 89.1% | 109% | 107% | 104% |  | 93.5% | 90.4%
8 | NC(=S)Nc1ccc2c(c1)Cc1ccccc1-2 | 108% | 82% | 88.4% | 69.5% | 102% | 90.5% |  | 69.9% | 99.7% | 98.7%
9 | O=C1C=CC(=O)N1c1ccccc1 | 109% | 52.6% | 101% | 78.6% | 88.7% | 112% | 100% | 96.9% | 94.2% | 
10 | NC(=S)N/N=C\c1nccc2c(N)cccc12 | 11% | 14.2% | 3.21% (active) | 49% | 35.8% | 8.21% (active) |  | 7.45% (active) | -34.8% (active) | -15.5% (active)
11 | CC1=CC(=O)C=CC1(C)C(Cl)(Cl)Cl (configuration not stated) | 124% | 107% | 91.2% | 92.2% | 115% | 107% |  | 69.8% | 97.8% | 102%
12 | Clc1ccc(-n2ncc3c(NCCCN4CCOCC4)ncnc32)cc1 | 104% | 94.2% | 95.7% | 83.2% | 90.3% | 99.1% | 97% |  | 97.2% | 99.4%
13 | Cc1cc(N/N=C/c2ccccn2)nc2ccccc12 | 18.2% | 9.21% (active) | 8.16% (active) | 42% | 8.96% (active) | 5.12% (active) | -37.8% (active) | -22.6% (active) | -39.7% (active) | 
14 | Oc1c(Cl)cc(Cl)cc1C=NCC1CCC(CN=Cc2cc(Cl)cc(Cl)c2O)CC1 (configuration not stated) | 104% | 66.8% | 89.6% |  | 90.9% | 70.9% | 89.3% | 111% | 90.4% | 98%
15 | N#C/C(=N\Nc1ccc(Cl)cc1)C(=O)C1CC1 | 74.4% | 63.2% | 31.1% |  | 84.9% |  | 59.7% | 3.99% (active) | 52.2% | 40.9%
16 | CN(C)c1ccc2cc3c(cc2c1)Oc1ccccc1N3.[Cl][Zn][Cl] | 90.9% | 12.1% |  | 0.0703% (active) | 95.6% | 83.8% | 99.9% | 81.5% | 102% | 97.2%

Row | Structure (SMILES) | growth (DU-145 prostate) | growth (K-562 leukemia) | growth (MALME-3M melanoma) | growth (MDA-MB-231 breast) | growth (RXF 393 renal) | growth (SF-268 CNS) | growth (SF-539 CNS) | growth (UACC-257 melanoma) | growth (M14 melanoma) | growth (SF-295 CNS)
17 | Cc1cc2nc(CC(=O)c3ccncc3)c(=O)[nH]c2cc1C | 100% | 91.1% | 109% |  | 96.4% | 94.2% | 60.8% | 107% | 106% | 92%
18 | O=C(CCl)N1c2ccccc2Sc2c1ccc1ccccc21 | 93.9% | 55.7% |  | 76.4% | 70.4% | 70.4% | 84.7% | 89.4% | 61.1% | 94.5%
19 | Cc1ccc(N2C(=O)C=CC2=O)cc1 | 119% | 0.664% (active) |  | 97.6% | 99.7% | 106% | 112% | 103% | 101% | 115%
20 | O=C/C=C/c1ccc([N+](=O)[O-])cc1 | 102% | 95.8% | 99.6% |  | 116% | 98.2% | 99.3% | 97.7% | 93.3% | 105%
21 | COc1cc([C@@H]2c3cc4c(cc3[C@H](OC3OC5COC(c6ccccc6)OC5C(O)C3O)[C@H]3COC(=O)[C@H]23)OCO4)cc(OC)c1OC (some centres not stated) | 57% | 15.9% |  | 66.3% | 65.7% | 29.3% | 19.4% | 57.5% | 33.2% | 35.8%
22 | CCCCCCCCCCCC[S+](C)CC(=O)[O-] (configuration not stated) | 54.8% | 30.7% | 51.2% |  | 0.613% (active) | 30.6% | 53.7% | 56.7% | 43.7% | 38.6%
23 | CC(C)N=C(N)/N=C(\N)Nc1ccc2ccc3ccccc3c2c1 | -89.5% (active) | -42.3% (active) | -89.6% (active) |  | -89.7% (active) | -64.7% (active) | -98.9% (active) | -79.1% (active) | -76.8% (active) | -89.1% (active)
24 | CN1CCC(c2ccccc2)(c2ccccc2)C(=O)C1 | 102% | 65.6% | 90.7% |  | 95.7% | 104% | 94.3% | 95% | 92.4% | 85.8%
25 | Oc1c(C(Nc2ccccc2)c2ccccc2)ccc2cccnc12 (configuration not stated) | 57.8% | 32.1% | 87.6% |  | 74.9% | 33.4% | 27.2% | 64.3% | 45.8% | 6.25% (active)
26 | COC(=O)[C@]1(C)CCC[C@]2(C)c3ccc(C(C)C)cc3C(=O)[C@@H](Br)[C@@H]12 | 102% | 72.4% |  | 82.9% | 74.2% | 102% | 98.2% | 92.5% | 90.6% | 91.4%
27 | COc1ccc2nc3cc(Cl)ccc3c(NCCCCCN3CCCCC3)c2c1 | -3.46% (active) | -13.9% (active) | -84.7% (active) |  | -72.1% (active) | -36.4% (active) | -89.7% (active) | -74.8% (active) | -81.9% (active) | 43.2%
28 | NNc1ccc(Cl)cc1Cl | 108% | 13.4% | 104% |  | 102% | 71.7% | 94.5% |  | 67.6% | 76.6%
29 | COc1ccc(/C=C2/C(=O)ON=C2C)cc1 | 109% | 100% |  | 96.8% | 102% | 104% | 107% | 100% | 109% | 110%
30 | CCCCCC[C@@H](O)C/C=C\CCCCCCCC(=O)OCCOC | 116% | 137% |  | 90% | 110% | 106% | 106% | 100% |  | 131%
31 | Cc1onc(-c2ccccc2)c1C(=O)N/N=C/c1cc(Cl)cc(Cl)c1O | 44.6% | 29.4% |  | 34.4% | 64.1% | 34.1% | 16.5% | 17.4% | 14.3% | -5.54% (active)
